# Reference: the supplement of paper PMC8728848
# The full list was thinned out, with the strongest signals kept by preference.
# Key:
# Assay in all cases: glycan array binding signal (z-score within array); higher = stronger binding
# Conditions in all cases: glycan notation: IUPAC condensed, linker removed
# [1] = biological target: Gal(b1-4)GlcNAc(b1-3)Gal(b1-4)GlcNAc(b1-3)Gal(b1-4)GlcNAc(b1-2)Man(a1-3)[Gal(b1-4)GlcNAc(b1-3)Gal(b1-4)GlcNAc(b1-3)Gal(b1-4)GlcNAc(b1-2)Man(a1-6)]Man(b1-4)GlcNAc(b1-4)GlcNAc
# Method in brief: (§1)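 Columns mapping to the same glycan were averaged after glycan names were converted to IUPAC-condensed notation. The data come from 3228 arrays in the Consortium for Functional Glycomics database, limited to those with an available protein sequence. Binding is reported as a within-array Z-score averaged across arrays of one protein sequence and across linkers.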
# [2] = biological target: Gal(b1-4)GlcNAc(b1-3)Gal(b1-4)GlcNAc(b1-3)Gal(b1-4)GlcNAc(b1-3)Gal(b1-4)GlcNAc(b1-2)Man(a1-3)[Gal(b1-4)GlcNAc(b1-3)Gal(b1-4)GlcNAc(b1-3)Gal(b1-4)GlcNAc(b1-3)Gal(b1-4)GlcNAc(b1-2)Man(a1-6)]Man(b1-4)GlcNAc(b1-4)GlcNAc
# Method in brief: as §1
# [3] = biological target: Gal(b1-4)GlcNAc(b1-3)Gal(b1-4)GlcNAc(b1-3)Gal(b1-4)GlcNAc(b1-3)Gal(b1-4)GlcNAc(b1-3)Gal(b1-4)GlcNAc(b1-2)Man(a1-3)[Gal(b1-4)GlcNAc(b1-3)Gal(b1-4)GlcNAc(b1-3)Gal(b1-4)GlcNAc(b1-3)Gal(b1-4)GlcNAc(b1-3)Gal(b1-4)GlcNAc(b1-2)Man(a1-6)]Man(b1-4)GlcNAc(b1-4)GlcNAc
# Method in brief: as §1
# [4] = biological target: Gal6P(b1-4)GlcNAc
# Method in brief: as §1
# [5] = biological target: GalNAc(b1-3)Gal(a1-4)Gal(b1-4)GlcNAc(b1-3)Gal(b1-4)Glc
# Method in brief: as §1
# [6] = biological target: GalNAc(b1-3)Gal(a1-6)Gal(b1-4)Glc
# Method in brief: as §1
# [7] = biological target: GalNAc(b1-3)GalNAc
# Method in brief: as §1
# [8] = biological target: GalNAc3S(b1-4)[Fuc(a1-3)]GlcNAc
# Method in brief: as §1
# [9] = biological target: Glc(b1-6)Glc
# Method in brief: as §1
# [10] = biological target: GlcNAc(a1-4)Gal(b1-3)GlcNAc
# Method in brief: as §1
# [11] = biological target: GlcNAc(a1-4)Gal(b1-4)GlcNAc(b1-3)Gal(b1-4)[Fuc(a1-3)]GlcNAc(b1-3)Gal(b1-4)[Fuc(a1-3)]GlcNAc
# Method in brief: as §1
# [12] = biological target: GlcNAc(b1-3)Gal(b1-4)GlcNAc(b1-3)Gal(b1-4)GlcNAc(b1-2)Man(a1-3)[GlcNAc(b1-3)Gal(b1-4)GlcNAc(b1-3)Gal(b1-4)GlcNAc(b1-2)Man(a1-6)]Man(b1-4)GlcNAc(b1-4)GlcNAc
# Method in brief: as §1
# [13] = biological target: GlcNAc(b1-3)Gal(b1-4)GlcNAc(b1-3)Gal(b1-4)GlcNAc(b1-3)Gal(b1-4)GlcNAc(b1-2)[GlcNAc(b1-3)Gal(b1-4)GlcNAc(b1-3)Gal(b1-4)GlcNAc(b1-3)Gal(b1-4)GlcNAc(b1-6)]Man(a1-6)[GlcNAc(b1-3)Gal(b1-4)GlcNAc(b1-3)Gal(b1-4)GlcNAc(b1-3)Gal(b1-4)GlcNAc(b1-2)Man(a1-3)]Man(b1-4)GlcNAc(b1-4)[Fuc(a1-6)]GlcNAc
# Method in brief: as §1
# [14] = biological target: GlcNAc(b1-3)Gal(b1-4)GlcNAc(b1-6)[Gal(b1-3)]GalNAc
# Method in brief: as §1
# [15] = biological target: GlcNAc(b1-4)GlcNAc(b1-4)GlcNAc(b1-4)GlcNAc(b1-4)GlcNAc
# Method in brief: as §1
# [16] = biological target: Kdn(a2-3)Gal(b1-3)GlcNAc
# Method in brief: as §1
# [17] = biological target: Man(a1-2)Man(a1-2)Man(a1-3)Man
# Method in brief: as §1
# [18] = biological target: Man(a1-2)Man(a1-3)[Man(a1-6)]Man(a1-6)[Man(a1-2)Man(a1-3)]Man(b1-4)GlcNAc(b1-4)GlcNAc
# Method in brief: as §1
# [19] = biological target: Man(a1-2)Man(a1-6)[Man(a1-3)]Man(a1-6)[Man(a1-2)Man(a1-2)Man(a1-3)]Man(b1-4)GlcNAc(b1-4)GlcNAc
# Method in brief: as §1
# [20] = biological target: Neu5Ac(a2-3)Gal(b1-3)GlcNAc(b1-2)Man
# Method in brief: as §1
# [21] = biological target: Neu5Ac(a2-3)Gal(b1-3)GlcNAc(b1-6)GalNAc
# Method in brief: as §1
# [22] = biological target: Neu5Ac(a2-3)Gal(b1-4)GlcNAc(b1-3)Gal(b1-4)GlcNAc(b1-3)Gal(b1-4)GlcNAc(b1-2)Man(a1-3)[Neu5Ac(a2-3)Gal(b1-4)GlcNAc(b1-3)Gal(b1-4)GlcNAc(b1-3)Gal(b1-4)GlcNAc(b1-2)Man(a1-6)]GalNAc
# Method in brief: as §1
# [23] = biological target: Neu5Ac(a2-3)Gal(b1-4)GlcNAc6S
# Method in brief: as §1
# [24] = biological target: Neu5Ac(a2-3)Gal(b1-4)[Fuc(a1-3)]GlcNAc(b1-3)GalNAc
# Method in brief: as §1
# [25] = biological target: Neu5Ac(a2-8)Neu5Ac
# Method in brief: as §1
# [26] = biological target: Neu5Ac(a2-8)Neu5Gc(a2-3)Gal(b1-4)GlcNAc
# Method in brief: as §1
# [27] = biological target: Neu5Gc(a2-6)GalNAc
# Method in brief: as §1
binder,measurement,setting,value
PX14375C-bth-509-28-509 (Bacteroides thetaiotaomicron) (protein) RSPQGQFTEDDNPNALVNGKIYNVYTMMRSFDITAGTPAIAIHYLRSEDSEKGSIPSDGSDVAEMYDDFLYTPTNGLLGSYWGKNYAIIYQCNDILDAIAEKETAGQTETEDIINKGEASFFRAYCYFNLVRAFGEVPLVTYKINDASEANIPKTTADKIYEQIDTDLKTAEESLPETWSTEYTGRLTWGAARSLHARTYMMRSDWDNMYKASTDVINKGLYNLKTPYNEIFTDDGENSGGSIFELQCTATAALPQSDVIGSQFCEVQGVRGAGQWDLGWGWHMATQLMADAYETGDPRKNATLLYFRKTDDEPITPENTNEPYGESPISPAMGAYFNKKAYTDPALRKEYTNKGFWVNIRLIRYSDVVLMAAEAANEKNIPGEAVDYLEMVRARARGTNTNILPKITTNDQGELREAIRHERRVELGLEPDRFYDLVRWGIASEVLHAAGKVNYQDKNALLPLPQSEIDKSKGVLVQNPDY,glycan array binding signal (z-score),[1],0.774
same,glycan array binding signal (z-score),[2],0.053
same,glycan array binding signal (z-score),[3],3.46
same,glycan array binding signal (z-score),[4],-0.343
same,glycan array binding signal (z-score),[5],0.244
same,glycan array binding signal (z-score),[6],-0.426
same,glycan array binding signal (z-score),[7],1.2
same,glycan array binding signal (z-score),[8],-0.31
same,glycan array binding signal (z-score),[9],-0.146
same,glycan array binding signal (z-score),[10],-0.442
same,glycan array binding signal (z-score),[11],-0.057
same,glycan array binding signal (z-score),[12],3.19
same,glycan array binding signal (z-score),[13],-0.11
same,glycan array binding signal (z-score),[14],-0.076
same,glycan array binding signal (z-score),[15],0.127
same,glycan array binding signal (z-score),[16],0.209
same,glycan array binding signal (z-score),[17],-0.321
same,glycan array binding signal (z-score),[18],-0.274
same,glycan array binding signal (z-score),[19],-0.383
same,glycan array binding signal (z-score),[20],-0.329
same,glycan array binding signal (z-score),[21],3.9
same,glycan array binding signal (z-score),[22],5.44
same,glycan array binding signal (z-score),[23],-0.321
same,glycan array binding signal (z-score),[24],-0.014
same,glycan array binding signal (z-score),[25],4.99
same,glycan array binding signal (z-score),[26],5.56
same,glycan array binding signal (z-score),[27],-0.21
